According to PubChem BioAssay (EPA / NIEHS):
Activity calls are given as the source filed them. How the source made its calls: active means hit-call score of the fitted dose curve at least 0.9, where 1 is the maximum; inactive means score below 0.9.

Columns and labels:
Settings in all cases: primary human HUVEC with PBMC; actives raise or lower the signal
[1] = read-out: Interleukin-1 alpha (IL1a), IL1A (gene 3552); assay: BSK_LPS_IL1a: BioMAP Diversity Plus: LPS Assay for Interleukin-1 alpha (IL1a) Biomarker Activity (AID 2283080)
Outline: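 Human umbilical vein endothelial cells co-cultured with peripheral blood mononuclear cells were LPS-stimulated and exposed to test chemicals for 24 h. IL-1 alpha was quantified by ELISA, with bidirectional curve fitting against DMSO as the negative control and baseline.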

[2] = read-out: Monocyte Chemoattractant Protein-1 (MCP1), CCL2 (gene 6347); assay: BSK_LPS_MCP1: BioMAP Diversity Plus: LPS Assay for Monocyte Chemoattractant Protein-1 (MCP1) Biomarker Activity (AID 2283081);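 on AC50: secreted MCP-1 protein quantified by ELISA in culture supernatant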
Outline: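 HUVEC plus PBMC co-culture (human primary cells, LPS system) exposed to test chemical for 24 h; MCP-1 measured by ELISA. Bidirectional curve fitting against DMSO baseline; parallel SRB total-protein staining flags overt cytotoxicity.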

[3] = BSK_LPS_PGE2: BioMAP Diversity Plus: LPS Assay for Prostaglandin E2 (PGE2) Biomarker Activity (AID 2283082);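 on AC50: secreted prostaglandin E2 measured by ELISA in LPS-stimulated co-culture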
Outline: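 ELISA read-out of PGE2 from human umbilical vein endothelial cells co-cultured with peripheral blood mononuclear cells under LPS, 24 h post-dose. Gain or loss of signal scored relative to DMSO baseline.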

[4] = read-out: Macrophage colony-stimulating factor (MCSF), CSF1 (gene 1435); assay: BSK_LPS_MCSF: BioMAP Diversity Plus: LPS Assay for Macrophage colony-stimulating factor (MCSF) Biomarker Activity (AID 2283083)
Outline: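 Human umbilical vein endothelial cells co-cultured with peripheral blood mononuclear cells were exposed to compound for 24 h. M-CSF levels were measured by ELISA, and bidirectional curve fitting used DMSO as the negative control and baseline.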

[5] = read-out: Tissue Factor, F3 (gene 2152); assay: BSK_LPS_TissueFactor: BioMAP Diversity Plus: LPS Assay for Tissue Factor Biomarker Activity (AID 2283084)
Outline: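 Human umbilical vein endothelial cells co-cultured with peripheral blood mononuclear cells were dosed and stimulated with LPS. Cell-surface CD142 was quantified by ELISA at 24 h. Activity was fitted bidirectionally against DMSO baseline.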

[6] = read-out: Vascular cell adhesion molecule 1 (VCAM1), VCAM1 (gene 7412); assay: BSK_LPS_VCAM1: BioMAP Diversity Plus: LPS Assay for Vascular cell adhesion molecule 1 (VCAM1) Biomarker Activity (AID 2283086)
Outline: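 ELISA read-out of VCAM-1 at 24 h post-dosing in an LPS-driven HUVEC/PBMC primary human co-culture; gain or loss of signal fitted bidirectionally against DMSO baseline. Cytotoxicity tracked in parallel cultures by SRB total-protein staining.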

CD38, CD38 (gene 952) = assay: BSK_SAg_CD38: BioMAP Diversity Plus: SAg Assay for CD38 Biomarker Activity (AID 2283087)
Outline: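 Measures CD38 on a human endothelial/PBMC co-culture driven by SEB and TSST-1, 24 h after compound exposure, using ELISA with fluorescence detection; DMSO defines baseline for bidirectional curve fitting.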

CD40, CD40 (gene 958) = assay: BSK_SAg_CD40: BioMAP Diversity Plus: SAg Assay for CD40 Biomarker Activity (AID 2283088)
Outline: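 Human umbilical vein endothelial cells co-cultured with PBMC; CD40 levels measured by ELISA with fluorescence read-out 24 h after chemical dosing. Gain or loss of signal fitted bidirectionally against DMSO baseline.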

CD69, CD69 (gene 969) = assay: BSK_SAg_CD69: BioMAP Diversity Plus: SAg Assay for CD69 Biomarker Activity (AID 2283089);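 on AC50: cell surface CD69 protein quantified by ELISA with fluorescence detection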
Outline: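 HUVEC co-cultured with PBMC were dosed with chemical, and CD69 was measured by ELISA with fluorescence read-out 24 h later. Bidirectional curve fitting used DMSO as negative control and activity baseline.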

[7] = read-out: Tumor necrosis factor (Homo sapiens) (UniProt P01375); assay: BSK_LPS_TNFa: BioMAP Diversity Plus: LPS Assay for Tumour Necrosis Factor alpha (TNFa) Biomarker Activity (AID 2283085);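 on AC50: TNFa protein level quantified by ELISA in the co-culture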
Outline: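 HUVEC/PBMC co-culture, LPS-stimulated; 24 h post-dose; TNFa by ELISA; gain or loss of signal fitted bidirectionally vs DMSO baseline.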

Measured: AC50

Sequence of Tumor necrosis factor (Homo sapiens) (P01375 whole entry, looked up): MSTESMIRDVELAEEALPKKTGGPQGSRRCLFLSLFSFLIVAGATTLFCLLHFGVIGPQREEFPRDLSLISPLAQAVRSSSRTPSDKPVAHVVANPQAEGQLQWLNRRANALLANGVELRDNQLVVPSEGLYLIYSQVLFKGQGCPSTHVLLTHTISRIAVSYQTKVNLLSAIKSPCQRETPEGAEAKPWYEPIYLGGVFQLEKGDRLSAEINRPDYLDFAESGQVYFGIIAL

FC(F)(F)C(F)(F)C(F)(F)C(F)(F)C(F)(F)C(F)(F)CCI
not listed: [7]
inactive: all other assays above

NCC1(Cc2noc(=O)[nH]2)CCCCC1
not listed: [7]
inactive: all other assays above

C[C@]12C=CC(=O)C=C1CC[C@@H]1[C@@H]2C(=O)C[C@@]2(C)[C@H]1CC[C@]2(O)C(=O)CO
not listed: [6] | CD40, CD40 (gene 958) | [7]
inactive: all other assays above

CCCCCCCCCCCCCCCC
not listed: [5]
inactive: all other assays above

Cc1nc(-c2ccc3c(c2)CCN(CCC2CCC(NC(=O)/C=C/c4ccc(F)cc4)CC2)CC3)no1 (stereo unspecified)
active: [3] 1.45 µM | [4] 9.3 µM | CD38, CD38 (gene 952) 9.3 µM | CD40, CD40 (gene 958) 6.43 µM
not listed: [6]
inactive: all other assays above

Cc1cccc([N+](=O)[O-])c1C
not listed: [7]
inactive: all other assays above

CCCCCCCC=O
not listed: CD40, CD40 (gene 958)
inactive: all other assays above

COC(=O)c1ccc(O)cc1
active: [3] 1.34 µM
inactive: all other assays above

NC(=O)Cn1c(=O)cc(CCN2CCN(c3nccc4sccc34)CC2)c2ccc(F)cc21
not listed: [5] | CD40, CD40 (gene 958)
inactive: all other assays above

O=C(OCCCCCOC(=O)c1ccccc1)c1ccccc1
active: [7] 12.7 µM
inactive: all other assays above

Nc1nc(N)c2nc(CNc3ccc(C(=O)N[C@@H](CCC(=O)O)C(=O)O)cc3)cnc2n1
not listed: [5]
inactive: all other assays above

CCNc1cccc(C)c1
not listed: [5]
inactive: all other assays above

O=c1c(O)c(-c2ccc(O)c(O)c2)oc2cc(O)cc(O)c12
active: [3] 32.8 µM | CD38, CD38 (gene 952) 29.9 µM | CD40, CD40 (gene 958) 36 µM
inactive: all other assays above

COc1ccc2c(c1)c(CC(=O)O)c(C)n2C(=O)c1ccc(Cl)cc1
active: [3] 0.148 µM
not listed: CD40, CD40 (gene 958)
inactive: all other assays above

CNCc1cc(F)ccc1Oc1ccc(Cl)c(Cl)c1
active: [2] 26.2 µM | [7] 0.461 µM | CD38, CD38 (gene 952) 28.5 µM | CD40, CD40 (gene 958) 36.5 µM | CD69, CD69 (gene 969) 26.3 µM
inactive: all other assays above

Cc1ccc2ncccc2c1
not listed: [5] | CD40, CD40 (gene 958)
inactive: all other assays above

CCCCCCCCCCCCCO
active: CD38, CD38 (gene 952) 31.1 µM | CD40, CD40 (gene 958) 29.8 µM
not listed: [6]
inactive: all other assays above

CC1(C)CC(N=C=O)CC(C)(CN=C=O)C1 (stereo unspecified)
not listed: [5]
inactive: all other assays above

Nc1ccccc1N
active: [3] 10.9 µM | [4] 3.97 µM | [6] 11.2 µM
not listed: CD40, CD40 (gene 958)
inactive: all other assays above

O=C(N[C@@H](Cc1ccccc1)[C@@H](O)C(=O)N1C[C@@H](O)[C@@H](O)C1)c1cc2cc(Cl)ccc2[nH]1
inactive: all assays above

Cc1oc(-c2ccccc2)nc1CCOc1cccc2c1ccn2CCC(=O)O
active: [3] 5.34 µM
not listed: CD40, CD40 (gene 958) | [7]
inactive: all other assays above

CC(CO)OC(C)CO (stereo unspecified) (tested in a mixture with another compound)
not listed: [6] | CD40, CD40 (gene 958)
inactive: all other assays above

CC(C)(C)c1cc(O)c(C(C)(C)C)cc1O
active: [3] 9.44 µM | [7] 1.43 µM | [6] 8.05 µM | CD40, CD40 (gene 958) 11.7 µM | CD69, CD69 (gene 969) 5.55 µM
inactive: [1] | [2] | [4] | [5] | CD38, CD38 (gene 952)

OC[C@@H](O)[C@@H](O)[C@H](O)[C@H](O)CO
inactive: all assays above

COc1cc(-c2nc(NC(=O)c3cc4cc(C)cc(C)c4n3CC(=O)O)sc2CCC2CCCCC2)c(OC)cc1Cl
active: [1] 4.69 µM | [2] 3.25 µM | [3] 3.97 µM | [4] 4.31 µM | [5] 6.36 µM | [7] 10 µM | [6] 5.07 µM | CD38, CD38 (gene 952) 3.43 µM | CD69, CD69 (gene 969) 3.95 µM

Cc1nc(C)nc(N2C[C@@H](C)N(c3ccnc([C@@H](C)O)n3)[C@@H](C)C2)n1
not listed: [6] | CD40, CD40 (gene 958) | [7]
inactive: all other assays above

COc1cc(S(=O)(=O)O)c(C)cc1N=Nc1c(O)ccc2cc(S(=O)(=O)O)ccc12
not listed: [6] | CD40, CD40 (gene 958)
inactive: all other assays above

CCCc1cc(=O)[nH]c(=S)[nH]1
not listed: [6] | CD40, CD40 (gene 958) | [7]
inactive: all other assays above

COc1ccc(S(=O)(=O)N2C(=O)[C@@](c3ccccc3OC)(N3C[C@H](O)C[C@H]3C(=O)N(C)C)c3cc(Cl)ccc32)c(OC)c1
inactive: [1] | [2] | [3] | CD38, CD38 (gene 952)
active: [4] 32 µM | [7] 16.6 µM | [6] 27 µM | CD69, CD69 (gene 969) 11.9 µM

CCOC(=O)CCC(=O)OCC
not listed: [5] | [6] | CD40, CD40 (gene 958)
inactive: all other assays above

CCCCN(CCCC)CCCC
not listed: [5] | [6]
inactive: all other assays above

CCOc1ccc2c(c1)C(C)=CC(C)(C)N2
active: [3] 4.6 µM
not listed: [5] | [7]
inactive: all other assays above

C=CCOC(=O)c1ccccc1C(=O)OCC=C
not listed: [3] | [6]
inactive: all other assays above

CC(=O)Oc1ccccc1C(=O)O
not listed: [3] | [6] | CD40, CD40 (gene 958)
inactive: all other assays above

c1cc(-c2ccncc2)ccn1
not listed: [5] | [6] | [7]
inactive: all other assays above

CCCCCCCCCCC
not listed: [5] | [7]
inactive: all other assays above

C1CCC(SSC2CCCCC2)CC1
active: [2] 20 µM | CD38, CD38 (gene 952) 20 µM | CD40, CD40 (gene 958) 27 µM | CD69, CD69 (gene 969) 20 µM
inactive: [1] | [3] | [4]

Nc1ccc2c(c1)C(=O)c1ccccc1C2=O
inactive: [1] | [2] | [4] | CD38, CD38 (gene 952) | CD69, CD69 (gene 969)
active: [3] 3.36 µM | [7] 5.74 µM

COCCOCCOC
not listed: [3] | [6]
inactive: all other assays above
